# Measured values from PubChem BioAssay (NCATS).
# Unmarked numbers belong to inactive results. Active and inactive are the calls of the source. The call rests on the fitted dose curve; in most records, active means well fitted cell-killing curve with a large enough effect; inconclusive means small, poorly fitted or top-dose-only effect, or effect the other way; inactive means flat fitted curve, though single readings scatter.
# Experiment: MultiTox-Fluor Cytotoxicity Assay - LYMP1-003 - Dead Cells (AID 961);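 further: cells exposed to compound for 16 h at 37 °C; nearly all actives have a fitted effect of over 70% in size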;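 on cytotoxicity (dead cells): 0% = DMSO and 100% = tetraoctylammonium bromide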
# Conditions: LYMP1-003 lymphoblastoid cells, dead-cell protease fluorescence; series mostly up to 92.2 µM; cytotoxicity (dead cells): at the top concentration
# From the text: NIH Chemical Genomics Center [NCGC]
# NIH Molecular Libraries Screening Centers Network [MLSCN]
# National Institutes of Environmental Health Sciences [NIEHS]
# National Toxicology Program [NTP]
# We have developed a 1536-well cell-based assay for quantitative high throughput screening (qHTS) against a number of cell lines to determine in vitro cytotoxicity of small molecules. This particular assay uses a human lymphoblastoid cell line (LYMP1-003) purchased from Coriell Institute.
# NCGC Assay Protocol Summary:
# The MultiTox-Fluor Cytotoxicity Assay (Promega) is a homogeneous method to simultaneously measure the relative number of live and dead cells in culture by detecting changes in cell membrane integrity. There are two fluorogenic peptide substrates in the assay reagent. Viable cells are determined when the cell-permeant substrate (GF-AFC) enters the cell and is cleaved by protease from live cells resulting in liberated fluorophore. This live-cell protease activity restricted to viable cells is proportional to cell number. The dead cells are determined by using fluorogenic cell-impermeant peptide substrate (bis-AAF-R110) which cleaved by dead cell proteases leaking from damaged cell membrane.
# Using the MultiTox-Fluor Cytotoxicity Assay, the relative number of dead cells was measured in the lymphoblastoid cell line with complete culture medium following compound treatment for 16 hours. The assay was performed in opaque black Kalypsys 1536-well plates. In the screen, tetraoctylammonium bromide was used as positive control. Library compounds were measured for their ability to cause acute toxicity in the cell line, as reflected by an increase in dead cell protease activity, in a concentration-dependent manner. Data were normalized to the controls for basal activity (DMSO only) and 100% stimulation (15 uM tetraoctylammonium bromide). AC50 values were determined from concentration-response data modeled with the standard Hill equation.
# qHTS protocol for MultiTox-Fluor Cytotoxicity assay
# [Step] [Parameter] [Value] [Description]
# 1. Reagent; 5 uL; 2500 lymphoblastoid cells/well
# 2. Time; 5 hr; 37 C incubation
# 4. Controls; 23 nL; Tetraoctylammonium bromide 6.4pM to 92 uM
# 5. Time; 16 hr; 37 C incubation
# 6. Reagent; 5 uL; MuliTox-Fluor Assay reagent
# 7. Time; 60 min; Room Temperature
# 8. Detection; dead-cell fluorescence (Ex/Em=485/520); EnVision plate reader
# Keywords: cytotoxicity, lymphoblastoid cell line, fluorescence, NTPHTS, NTPHTS_NCGC, NIEHS, EPA, DSSTox, MLSMR, MLSCN, NIH Roadmap, qHTS, NCGC
# Potency means the concentration at half of the fitted maximal effect.
Compound,cytotoxicity (dead cells),Potency
O=C(NO)c1ccccc1,-14.2%,
Nc1c2ccccc2nc2ccccc12,,15.8 µM (active)
COc1cc(C=O)ccc1O,-11.7%,
Oc1ccccc1,-6.38%,
Cc1cc(C(C)(C)C)c(O)c(C(C)(C)C)c1,1.48%,
Nc1cccc2c(N)cccc12,-6.29%,
OCc1c[nH]c2ccccc12,-12.8%,
CCCC(=O)c1cc(O)c(O)cc1O,-34.6%,
Nc1ccc(O)cc1,,50.1 µM (active)
Cc1ccc(O)cc1,-0.864%,
C1=CC2C3C=CC(C3)C2C1 (centres undefined),-13.1%,
CC(=O)OC/C=C(C)/C=C/C=C(C)/C=C/C1=C(C)CCCC1(C)C,15%,
CC(C)(c1ccc(O)cc1)c1ccc(O)cc1,,inactive
O=C(c1ccccc1)c1ccccc1,-11.4%,
CCCCC(CC)COC(=O)c1ccccc1C(=O)O (centres undefined),-14.9%,
CC(C)C(C)(C)C(C)(C)C(C)(C)S,-13%,
Brc1ccccc1-c1ccccc1,-10.4%,
c1ccc2occc2c1,-5.81%,
O=C(Oc1ccccc1)c1ccccc1O,15.7%,
